Source: PubChem BioAssay (NCATS)
Inconclusive results are not listed. A call without a number means that no potency is given here. Values without a mark were called inactive. Calls of active or inactive are those of the source. Calls come from the whole dose curve; as a rule, active = well fitted curve in the direction sought with a large enough effect; inconclusive = small, poorly fitted or top-dose-only effect, or another doubt; inactive = no such curve, though single readings can be large; an effect the other way counts as inactive or inconclusive.

Assays:
[1] = target: Aldehyde dehydrogenase, mitochondrial (Homo sapiens) (UniProt P05091); experiment: qHTS for Inhibitors of the Aldehyde Dehydrogenase Family (ALDH2) Primary screen (AID 2061308); note: nearly all actives have a fitted effect of over 55% in size
[2] = target: Retinaldehyde dehydrogenase 3 (Homo sapiens) (UniProt P47895); experiment: qHTS for Inhibitors of the Aldehyde Dehydrogenase Family (ALDH1A3) Primary screen (AID 2061315)
[3] = BET inhibitor-based combinations targeting novel dependencies in MECOM-rearranged (r) AML: SET-2 cell line (AID 2202231); conditions: SET-2 AML cells viability, CellTiter-Glo luminescence, 48 h; viability: stronger effect = lower value, concentration not given here; note: nearly all actives have a fitted effect of over 35% in size; note: potency is the fitted concentration of half-maximal effect
Summary of the method: (§1)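 Here, 11-point titrations of each agent were applied to 500 seeded cells and incubated 48 hr; CellTiter-Glo signal, scaled against DMSO and empty wells, was integrated as AUC, then Z-scored within the individual line.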

[4] = BET inhibitor-based combinations targeting novel dependencies in MECOM-rearranged (r) AML: MV-4-11 cell line (AID 2202233); note: nearly all actives have a fitted effect of over 45% in size; note: potency is the fitted concentration of half-maximal effect
Summary of the method: (§2)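 Normalized to DMSO and empty-well controls, the luminescence data from CellTiter-Glo after 48 hr drug exposure were fitted across 11 concentrations. Reported metrics are area under the dose-response curve and its Z-transformed form.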

[5] = BET inhibitor-based combinations targeting novel dependencies in MECOM-rearranged (r) AML: HNT-34 cell line (AID 2202234); note: nearly all actives have a fitted effect of over 35% in size; note: potency is the fitted concentration of half-maximal effect
Summary of the method: as §2

[6] = BET inhibitor-based combinations targeting novel dependencies in MECOM-rearranged (r) AML: UCSD-AML1 cell line (AID 2202235); note: nearly all actives have a fitted effect of over 40% in size; note: potency is the fitted concentration of half-maximal effect
Summary of the method: as §2

[7] = BET inhibitor-based combinations targeting novel dependencies in MECOM-rearranged (r) AML: AML-194 cell line (AID 2202237; note: nearly all actives have a fitted effect of over 40% in size; note: potency is the fitted concentration of half-maximal effect)
Summary of the method: as §1

[8] = BET inhibitor-based combinations targeting novel dependencies in MECOM-rearranged (r) AML: OCI-AML3 cell line (AID 2202232); conditions: Potency: OCI-AML3 viability; note: nearly all actives have a fitted effect of over 35% in size; note: potency is the fitted concentration of half-maximal effect
Summary of the method: as §1

[9] = BET inhibitor-based combinations targeting novel dependencies in MECOM-rearranged (r) AML: AML-191 cell line (AID 2202236; note: nearly all actives have a fitted effect of over 35% in size; note: potency is the fitted concentration of half-maximal effect)
Summary of the method: as §1

[10] = target: Retinaldehyde dehydrogenase 3 (Homo sapiens) (UniProt P47895); experiment: qHTS for Inhibitors of the Aldehyde Dehydrogenase Family (ALDH1A3) Validation screen (AID 2061312); note: nearly all actives have a fitted effect of over 45% in size

SMILES	Potency [1]	Potency [2]	viability [3] [%]	Potency [4]	Potency [5]	Potency [6]	Potency [7]	Potency [3]	Potency [8]	Potency [9]	Potency [10]
COc1cc(Nc2nc3ccccc3nc2NS(=O)(=O)c2ccc(NC(=O)c3ccc(C)c(OC)c3)cc2)cc(OC)c1	inactive	inactive	111	inactive	inactive	inactive	inactive	–	–	–	–
Cc1ccc(C(=O)Nc2cccc(C(F)(F)F)c2)cc1-c1ccc2nc(NCCN3CCOCC3)ncc2c1	inactive	inactive	–	2.35 µM (active)	0.0934 µM (active)	3.32 µM (active)	3.32 µM (active)	11.8 µM (active)	0.525 µM (active)	2.63 µM (active)	–
O=C(Nc1ccc(Oc2ccnc3[nH]ccc23)c(F)c1)c1cccn(-c2ccc(F)cc2)c1=O	inactive	inactive	106	0.0295 µM (active)	–	–	8.33 µM (active)	–	13.2 µM (active)	2.35 µM (active)	–
CS(=O)(=O)N1CCC(NC(=O)c2[nH]ncc2NC(=O)c2c(Cl)cccc2Cl)CC1	inactive	inactive	–	–	–	1.48 µM (active)	1.86 µM (active)	2.35 µM (active)	1.48 µM (active)	1.18 µM (active)	–
COc1cc2c(cc1OC)CN(CCc1ccc(NC(=O)c3cc(OC)c(OC)cc3NC(=O)c3cnc4ccccc4c3)cc1)CC2	inactive	inactive	119	inactive	inactive	inactive	inactive	–	–	inactive	–
Cc1cn(-c2cc(NC(=O)c3ccc(C)c(Nc4nccc(-c5cccnc5)n4)c3)cc(C(F)(F)F)c2)cn1	inactive	inactive	–	–	0.0295 µM (active)	–	–	–	1.18 µM (active)	–	–
N#Cc1cccc(-c2c[nH]c3ncnc(N4CCOCC4)c23)c1	inactive	inactive	–	–	–	inactive	inactive	–	–	18.6 µM (active)	–
C[C@@H](NCc1cc2ccccc2[nH]1)c1cccc2ccccc12	–	–	–	18.6 µM (active)	10.5 µM (active)	–	8.33 µM (active)	16.6 µM (active)	14.8 µM (active)	13.2 µM (active)	–
Cc1cc(O)c2c(c1)C(=O)c1cccc(O)c1C2=O	–	–	–	inactive	–	inactive	inactive	–	–	inactive	–
O=C(O)C1=CCCN(CCON=C(c2ccccc2)c2ccccc2)C1	–	–	–	–	–	–	–	–	–	–	inactive
CCN(CC)CCCCNc1ncc2c(n1)N(C)C(=O)N(c1c(Cl)c(OC)cc(OC)c1Cl)C2	–	–	–	14.8 µM (active)	10.5 µM (active)	–	–	18.6 µM (active)	–	–	–
Cc1c(CCOc2ccc(C(=O)O)cc2)c2cc(Cl)ccc2n1C(c1ccccc1)c1ccccc1	–	–	114	inactive	inactive	inactive	inactive	–	inactive	inactive	–
O=c1[nH]nc(Sc2ncc([N+](=O)[O-])s2)n1-c1ccc2c(c1)OCCO2	–	–	–	1.86 µM (active)	3.32 µM (active)	9.34 µM (active)	7.42 µM (active)	7.42 µM (active)	2.95 µM (active)	3.32 µM (active)	–
S=P(N1CC1)(N1CC1)N1CC1	–	–	–	20.9 µM (active)	–	inactive	–	–	–	26.3 µM (active)	–
Nc1cccc2c1C(=O)N(C1CCC(=O)NC1=O)C2=O (stereo unspecified)	–	–	112	0.0013 µM (active)	inactive	inactive	inactive	–	inactive	inactive	–
Cc1cn([C@@H]2C[C@@H](O)[C@H](CO)O2)c(=O)[nH]c1=O	–	–	103	inactive	–	inactive	inactive	–	inactive	inactive	–
O=C(O)c1cc(=O)c2c(OCC(O)COc3cccc4oc(C(=O)O)cc(=O)c34)cccc2o1	–	–	114	–	inactive	–	inactive	–	inactive	inactive	–
CCN(CC)CCCC(C)Nc1nc(C)cc(Nc2ccc3nc(C)cc(N)c3c2)n1 (stereo unspecified)	–	–	116	29.5 µM (active)	–	inactive	inactive	–	–	–	–
Cc1cc(OCc2nc(-c3ccccc3Cl)cs2)ccc1OCC(=O)O	–	inactive	–	–	–	–	–	–	–	–	inactive
O=S(=O)(O)CCS	–	–	120	–	inactive	inactive	inactive	–	inactive	inactive	–
O=C(O)c1ccc2cc(-c3ccc(O)c(C45CC6CC(CC(C6)C4)C5)c3)ccc2c1	–	–	–	0.934 µM (active)	1.05 µM (active)	0.934 µM (active)	1.05 µM (active)	0.59 µM (active)	0.525 µM (active)	0.934 µM (active)	–
Cc1c(CN2CCN(S(C)(=O)=O)CC2)sc2c(N3CCOCC3)nc(-c3cnc(N)nc3)nc12	inactive	–	–	1.32 µM (active)	1.66 µM (active)	0.186 µM (active)	–	–	0.59 µM (active)	0.59 µM (active)	–
